PLK1 PBD inh – qHTS for Inhibitors of PLK1-PDB (polo-like kinase 1 - polo-box domain): Primary Screen. Plk1 PBD binding of FITC phosphopeptide, fluorescence polarization. Potency, µM, for the others: max response, negative = inhibition, hits mostly inhibitors. 2.8% of 360,000 active. AID 720504, 2013; also: series mostly up to about 57 µM; nearly all actives have a fitted effect of over 65% in size
Sfp PPTase inh – qHTS Assay for Inhibitors of Bacillus subtilis Sfp phosphopantetheinyl transferase (PPTase); 4'-phosphopantetheinyl transferase ffp (Bacillus subtilis), Q9F4F7; Biochemical Sfp PPTase activity, qHTS; Potency, µM, without a hit: largest response in the series, negative = inhibition, most hits filed as inhibitors; 3.5% of 310,000 active; AID 1490, 2009;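 also: the enzyme is Sfp with the accession as filed and its product quenches rhodamine fluorescence; 0% = enzyme reaction without inhibitor and -100% = no enzyme wells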
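After 15 min at room temperature with compound, 15 nM Sfp received 5 uM rhodamine-CoA plus 12.5 uM BHQ-2-ybbR (50 mM Hepes pH 7.6, 10 mM MgCl2). Rate came from the fluorescence difference over 30 min, ex 525/em 598 nm.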
Gal4-VP16 FLuc – VP16 counterscreen qHTS for inhibitors of ROR gamma transcriptional activity; Drosophila S2 Gal4-VP16 UAS-luciferase, luminescence, 20 h; Potency, µM (series often up to 53.6 µM), without a hit: top-dose activity, negative = inhibition, actives largely listed as inhibitors; 3.5% of 310,000 active; AID 2546, 2010;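 also: Gal4-VP16 expression switched on by copper sulfate through the metallothionein promoter; nearly all actives have a fitted effect of over 50% in size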
ALDH1A1 block – qHTS Assay for Inhibitors of Aldehyde Dehydrogenase 1 (ALDH1A1); Aldehyde dehydrogenase 1A1 (Homo sapiens), P00352; Purified ALDH1A1, NADH fluorescence, propionaldehyde substrate; Potency, µM (top dose mostly 75.3 µM), for the others: at the highest dose activity, negative = inhibition, hits mostly inhibitors; 7.3% of 220,000 active; active = well fitted inhibition curve with a large enough effect, not every such curve was filed as active; inconclusive = small, poorly fitted or top-dose-only effect, or another doubt; inactive = no such curve, though single readings can be large or run the other way;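 also: plate controls were no enzyme wells and a reference inhibitor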
Target sequence (P00352 whole entry, looked up): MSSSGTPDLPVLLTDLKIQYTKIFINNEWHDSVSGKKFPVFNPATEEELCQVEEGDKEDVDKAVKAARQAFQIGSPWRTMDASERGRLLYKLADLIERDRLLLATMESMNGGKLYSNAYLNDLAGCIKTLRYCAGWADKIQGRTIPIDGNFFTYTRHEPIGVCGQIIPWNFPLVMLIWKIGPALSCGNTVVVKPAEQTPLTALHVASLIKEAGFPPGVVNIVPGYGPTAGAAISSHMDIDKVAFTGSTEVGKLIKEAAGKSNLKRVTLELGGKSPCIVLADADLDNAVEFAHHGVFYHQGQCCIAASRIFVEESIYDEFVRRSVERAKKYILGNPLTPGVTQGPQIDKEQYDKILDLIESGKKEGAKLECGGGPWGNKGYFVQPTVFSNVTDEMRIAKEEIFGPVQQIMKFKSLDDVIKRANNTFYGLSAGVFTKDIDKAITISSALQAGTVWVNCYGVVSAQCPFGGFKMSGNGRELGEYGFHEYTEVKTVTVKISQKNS
RORgamma inh – qHTS for inhibitors of ROR gamma transcriptional activity; Nuclear receptor ROR-gamma (Mus musculus), P51450; Drosophila S2 Gal4-RORgamma UAS-luciferase reporter, 20 h; Potency, µM (top dose mostly 53.6 µM), inactives show at the top dose activity change, negative = inhibition, hits mostly inhibitors; 5.4% of 310,000 active; AID 2551, 2010; also: nearly all actives have a fitted effect of over 60% in size
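Using a luciferase readout, inhibitors were identified by reduced reporter activity in Drosophila cells coexpressing a copper-inducible Gal4–ROR gamma fusion and UAS-driven Photinus luciferase, incubated 20 hr after 700 uM copper sulfate.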
Active calls of the source: *; ? = inconclusive; nt = no result shown; [ ] = dose if it differs, or a comment. A selection: hits, their analogues and other compounds. The true share with any hit is near 12%. Unless noted, calls follow the shape of the dose curve; as a rule, active = well fitted curve in the direction sought with a large enough effect; inconclusive = small, poorly fitted or top-dose-only effect, or another doubt; inactive = no such curve, though single readings can be large; an effect the other way counts as inactive or inconclusive. Unless noted, % is scaled to controls: 0 for no effect and ±100 for the full control effect; potency is read from the fitted curve at half-maximal effect.

SMILES	PLK1 PBD inh	Sfp PPTase inh	Gal4-VP16 FLuc	ALDH1A1 block	RORgamma inh
O=C1C(=C(I)I)c2ccccc2-c2ccccc21	4.7µM*	nt	nt	nt	nt
Cc1c(NC(=S)N/N=C/c2ccc(N(C)C)cc2)c(=O)n(-c2ccccc2)n1C	-9%	2%	?	?	18µM*
O=C(NC(=S)NNC(=O)c1ccc(Cl)cc1Cl)c1cccnc1	-21%	45µM*	20µM*	24µM*	13µM*
CCOC(=O)N1CCN(C(=O)c2[nH]c(C(F)(F)F)nc2-c2ccccc2)CC1	-6%	nt	nt	nt	nt
COC(=O)C1=C[C@@H](C(=O)OC)[C@@H]2C3=C(C(=O)[C@@]2(C)NC(=O)c2ccccc2)[C@H](C)[C@@H]2C(=O)N(c4ccccc4)C(=O)[C@@H]2[C@@H]3C1	nt	2%	-1%	nt	-27%
O=c1oc2ccccc2cc1-c1cn2ccccc2n1	2%	-22%	2.2µM*	?	1µM*
Cc1ccc(NC(=O)CCl)c(C)c1	-8%	18%	-10%	0.28µM*	-20%
C/C=C/COC(=O)c1[nH]c2c(c1C)C(=O)CC(c1ccc(N(C)C)cc1)C2 (stereo not drawn)	-15%	2%	3%	5µM*	?
O=C(COC(=O)c1ccc([N+](=O)[O-])cc1)Nc1ccccc1C(=O)NC1CC1	-3%	nt	nt	nt	nt
NS(=O)(=O)c1cnccc1NCCc1ccccc1	-5%	nt	nt	nt	nt
Cc1ccccc1C(=O)N[C@H](C(=O)Nc1ccc(Cl)c(Cl)c1)C(C)C	-5%	-6%	-20%	18%	-14%
Cc1ccccc1-n1c(-c2ccc(=O)[nH]n2)n[nH]c1=S	-8%	71µM*	-6%	2%	-23%
CCOC(=O)NC1c2ccccc2Oc2ccccc21	-8%	5%	-5%	nt	-1%
Cn1cccc1C(=O)N1CCC[C@@]2(CCN(C(=O)Nc3cccc(C#N)c3)C2)C1	nt	6%	1%	-12%	-13%
Cc1ccc2[nH]c(CNC(=O)c3ccc(F)cc3)cc2c1	-3%	6%	17%	nt	3%
CCc1ccc(CN2CCC(n3nccc3NC(=O)c3ccccc3Cl)CC2)cc1	2%	10%	0%	nt	-12%
CCn1nc(C)cc1C(=O)N1CCCC(N2CCN(c3cccc(Cl)c3)CC2)C1 (stereo not drawn)	nt	10%	6%	nt	1%
CCNc1nc(Cl)nc(N(NC(C)=O)C(C)CC)n1 (stereo not drawn)	-24%	18%	-1%	13%	-7%
CCSc1nnc(NC(=O)C2C3CCC(C3)C2C(=O)O)s1 (stereo not drawn)	-6%	-4%	-19%[10 µM]	?	-2%
C[N@+]1(CCC(=O)c2ccccc2)CC[C@H]2CC[C@H](C2)C1	nt	nt	nt	-8%[13.5 µM]	nt
CCC(=O)N1CCC1(C)C(=O)Nc1nccs1 (stereo not drawn)	-6%	nt	nt	nt	nt
O=C(NCc1ccc(F)cc1)c1[nH]c(C(F)(F)F)nc1-c1ccccc1	4%	nt	nt	nt	nt
O=C(OCCN1C(=O)c2cccc3c(N4CCOCC4)ccc(c23)C1=O)c1ccc(Cl)cc1Cl	19µM*	9%	-5%	5%	35%
Cn1c(-c2ccccc2)cnc1SCC(=O)N1CCCCC1	-4%	-6%	8.9µM*	-14%	5µM*
CC(C)C[C@H]1CN(CCCC[C@H]2CNC(=O)C(=O)N2Cc2ccccc2)C(=O)C(=O)N1CCc1ccc(O)cc1	-5%	nt	nt	nt	nt
SMILES	PLK1 PBD inh	Sfp PPTase inh	Gal4-VP16 FLuc	ALDH1A1 block	RORgamma inh
COc1ccc(NC(=S)Nc2ccc(C)c(Cl)c2)cc1OC	-2%	-24%	?	?	?
CCc1nc(SCC(=O)c2cccs2)c2oc3ccccc3c2n1	-8%	35µM*	2%	2%	9%
O=C(Nc1nnc(C2=COCCO2)o1)c1ccc([N+](=O)[O-])cc1	-1%	10%	0.89µM*	nt	1.1µM*
O=C(O)c1cc(-c2ccc3ccccc3c2)nc2ccc(F)cc12	-3%	15%	-27%	nt	22µM*
CC(C)NC(=O)c1cc(-c2cccs2)nc2ccccc12	-12%	10%	-13%	nt	10%
COC(=O)[C@@H]1OC(c2ccccc2)O[C@H]1C(=O)OC	nt	2%	-1%	nt	3%
CC(C)(C)NC(=O)CSc1nc2ccccc2n1-c1ccccc1	-21%	50µM*	-18%	-12%	-44%
O=C(NCc1ccccc1)C1CCCC1	nt	6%	5%	nt	1%
COC(=O)c1ccc(NC(=O)CNc2ccccc2)cc1	-2%	4%	-4%	22µM*	-4%
CCOC(=O)C1=C(C)OC(N)=C(C#N)C1c1ccccc1 (stereo not drawn)	-9%	3%	-12%	22µM*	-3%
O=C(COc1ccc(Cl)cc1)OCCNC12CC3CC(CC(C3)C1)C2	nt	?	-10%	nt	3%
CCCCCCCCCCCCCCC[C@H](O)[C@@H](N)CO	nt	?	6%	7%	-20%
C(=C\c1nc(-c2ccccc2)oc1Nc1ccc2ccccc2c1)/c1ccccc1	nt	5%	-8%	12%	-6%
O=C(NCc1ccccc1)C(c1ccccc1)n1c(-c2ccccn2)nc2ccccc21 (stereo not drawn)	-14%	nt	nt	nt	nt
COc1ccccc1NC(=O)CCCn1c(=S)[nH]c2ccccc2c1=O	1%	8%	?	-7%	10µM*
Cc1cccc(CC2S/C(=N/c3ccccn3)NC2=O)c1 (stereo not drawn)	-4%	-24%	?	0%	1.3µM*
Cc1cccc2sc(NNC(=O)C3COc4ccccc4O3)nc12 (stereo not drawn)	-8%	32µM*	11µM*	-4%	6.3µM*
CCc1ccc2[nH]c(=O)c(CN(CC3CCCO3)C(=S)NCc3ccco3)cc2c1 (stereo not drawn)	-10%	3.5µM*	?	nt	?
c1ccc(-n2nnc3c(N4CCOCC4)ncnc32)cc1	?	-26%	?	?	8.9µM*
O=C(COC(=O)CNS(=O)(=O)c1ccc2ccccc2c1)Nc1ccccc1Sc1ccccc1	0%	32%	-1%	18µM*	-10%
CN(C)S(=O)(=O)c1cccc(C(=O)NCc2ccco2)c1	-17%	7%	7%	?	13%
CC1(C(=O)NS(=O)(=O)C2CC2)CCCN(C(=O)Cc2ccc(F)cc2)C1 (stereo not drawn)	13%	nt	nt	nt	nt

Screening data (PubChem)
